Test results taken from PubChem BioAssay.
A number with no mark means an inactive call. For some of these results: Measured potencies and affinities stand elsewhere. Activity calls are given as the source filed them. Unless noted, no rule for the calls is given here.

Key:
[1] = antimalarial activity against Dd2 strain (AID 2302;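 active = growth inhibition above 50% at the single 2 µM test dose, taken to imply half-maximal potency below 2 µM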;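 also: 0% = DMSO untreated growth and 100% = chloroquine plus artemisinin killed control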); details: P. falciparum Dd2 in RBCs, LDH growth readout, 72 h; at 2 µM; hits give high values
[2] = human hepatoma cell viability loss – ATP luminescence, cytotoxicity control for P. falciparum antimalarial project, primary screen (AID 2303;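 active = inhibition above 50%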;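 also: 0% = DMSO wells and 100% = digitonin-killed cells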); details: HepG2 viability, 24-48 h, at 10 µM, hits give high values
[3] = target: L-lactate dehydrogenase (Plasmodium falciparum (isolate CDC / Honduras)) (UniProt Q27743); experiment: PfLDH activity inhibition – cell lysate, 3D7 strain, counter-screen for P. falciparum growth inhibition project (AID 2304);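 also: 0% = vehicle and 100% = reference inhibitor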; details: P. falciparum 3D7 crude extract, LDH APAD/NBT absorbance; at 2 µM; hits give high values
[4] = inhibition of 3D7 malaria parasite growth – strain 3D7 (AID 2306);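 also: 0% = DMSO wells and 100% = chloroquine plus artemisinin control wells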; details: P. falciparum 3D7 erythrocytic growth, LDH absorbance, 72 h; at 2 µM; hits give high values
[5] = target: Calcium-dependent protein kinase 1 (Plasmodium falciparum (isolate 3D7)) (UniProt P62344); experiment: PfCDPK1 kinase inhibitors, biochemical, TCAMS library (AID 1159585; cut-off not given, nearly all actives have IC50 up to about 0.98 µM;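 also: inhibitors leave more ATP so luminescence rises with inhibition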); details: recombinant PfCDPK1, Kinase-Glo ATP depletion luminescence
[6] = target: Plasmodium falciparum protein kinase 6 (PK6, PF3D7_1337100) (UniProt Q8IDW1); experiment: PfPK6 kinase inhibitors, biochemical, TCAMS library (AID 1159586); details: recombinant PfPK6, Kinase-Glo ATP depletion luminescence
[7] = target: Protein kinase 7 (PK7), Plasmodium falciparum 3D7 (PF3D7_0213400) (UniProt Q7YTF7); experiment: inhibition of Plasmodium PK7 catalytic activity – biochemical, TCAMS antimalarial set, Kinase-Glo luminescence (AID 1159587); details: recombinant PfPK7, Kinase-Glo ATP depletion luminescence
[8] = target: Calcium-dependent protein kinase 4 (Plasmodium falciparum (isolate 3D7)) (UniProt Q8IBS5); experiment: PfCDPK4 kinase inhibitors, biochemical, TCAMS library (AID 1159588; cut-off not given, nearly all actives have IC50 up to about 0.91 µM); details: recombinant PfCDPK4, Kinase-Glo ATP depletion luminescence
Sequence of Calcium-dependent protein kinase 4 (Plasmodium falciparum (isolate 3D7)) (Q8IBS5 whole entry, looked up): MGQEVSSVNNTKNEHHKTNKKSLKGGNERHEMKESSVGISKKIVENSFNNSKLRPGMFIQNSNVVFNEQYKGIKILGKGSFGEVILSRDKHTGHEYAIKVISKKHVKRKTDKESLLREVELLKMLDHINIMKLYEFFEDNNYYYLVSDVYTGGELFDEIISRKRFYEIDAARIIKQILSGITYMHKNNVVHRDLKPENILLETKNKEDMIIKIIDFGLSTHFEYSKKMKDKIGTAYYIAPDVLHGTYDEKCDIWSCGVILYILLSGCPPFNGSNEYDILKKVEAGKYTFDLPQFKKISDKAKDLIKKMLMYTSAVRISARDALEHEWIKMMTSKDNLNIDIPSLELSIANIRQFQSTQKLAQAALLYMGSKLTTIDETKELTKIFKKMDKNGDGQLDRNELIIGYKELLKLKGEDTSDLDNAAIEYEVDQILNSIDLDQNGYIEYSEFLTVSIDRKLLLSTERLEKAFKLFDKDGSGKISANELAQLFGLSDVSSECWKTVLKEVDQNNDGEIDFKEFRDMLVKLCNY

Sequence of L-lactate dehydrogenase (Plasmodium falciparum (isolate CDC / Honduras)) (Q27743 whole entry, looked up): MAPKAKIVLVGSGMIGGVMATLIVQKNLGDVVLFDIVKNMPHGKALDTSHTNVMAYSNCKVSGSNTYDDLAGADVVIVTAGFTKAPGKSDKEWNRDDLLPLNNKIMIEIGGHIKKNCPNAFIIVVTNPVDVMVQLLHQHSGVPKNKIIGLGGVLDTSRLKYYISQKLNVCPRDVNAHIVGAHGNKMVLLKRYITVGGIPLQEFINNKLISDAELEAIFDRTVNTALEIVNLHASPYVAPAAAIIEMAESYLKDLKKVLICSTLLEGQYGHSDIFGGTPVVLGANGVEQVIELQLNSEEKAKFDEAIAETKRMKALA
Sequence of Plasmodium falciparum protein kinase 6 (PK6, PF3D7_1337100) (Q8IDW1 1-305): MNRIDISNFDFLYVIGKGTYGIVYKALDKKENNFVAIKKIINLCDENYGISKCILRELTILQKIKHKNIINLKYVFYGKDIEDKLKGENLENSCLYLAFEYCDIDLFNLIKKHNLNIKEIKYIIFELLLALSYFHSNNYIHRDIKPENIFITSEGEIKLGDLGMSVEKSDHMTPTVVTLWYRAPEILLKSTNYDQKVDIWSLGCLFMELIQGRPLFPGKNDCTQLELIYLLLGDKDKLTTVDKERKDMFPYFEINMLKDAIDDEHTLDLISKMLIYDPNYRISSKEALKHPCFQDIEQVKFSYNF
Sequence of Calcium-dependent protein kinase 1 (Plasmodium falciparum (isolate 3D7)) (P62344 whole entry, looked up): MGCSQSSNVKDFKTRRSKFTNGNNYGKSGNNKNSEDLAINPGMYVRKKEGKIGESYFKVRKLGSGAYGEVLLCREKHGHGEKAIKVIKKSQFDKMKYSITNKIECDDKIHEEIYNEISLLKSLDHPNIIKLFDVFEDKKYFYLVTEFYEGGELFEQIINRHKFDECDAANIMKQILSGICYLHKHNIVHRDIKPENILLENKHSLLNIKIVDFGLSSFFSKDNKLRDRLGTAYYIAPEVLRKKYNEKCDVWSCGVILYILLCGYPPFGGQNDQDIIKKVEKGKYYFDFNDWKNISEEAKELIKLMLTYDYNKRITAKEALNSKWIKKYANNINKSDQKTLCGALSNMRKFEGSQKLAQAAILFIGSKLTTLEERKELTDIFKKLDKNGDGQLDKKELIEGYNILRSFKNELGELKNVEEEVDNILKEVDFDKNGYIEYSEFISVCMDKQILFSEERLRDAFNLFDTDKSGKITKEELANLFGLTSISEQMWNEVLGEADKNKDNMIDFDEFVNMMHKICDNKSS
Sequence of Protein kinase 7 (PK7), Plasmodium falciparum 3D7 (PF3D7_0213400) (Q7YTF7 1-343): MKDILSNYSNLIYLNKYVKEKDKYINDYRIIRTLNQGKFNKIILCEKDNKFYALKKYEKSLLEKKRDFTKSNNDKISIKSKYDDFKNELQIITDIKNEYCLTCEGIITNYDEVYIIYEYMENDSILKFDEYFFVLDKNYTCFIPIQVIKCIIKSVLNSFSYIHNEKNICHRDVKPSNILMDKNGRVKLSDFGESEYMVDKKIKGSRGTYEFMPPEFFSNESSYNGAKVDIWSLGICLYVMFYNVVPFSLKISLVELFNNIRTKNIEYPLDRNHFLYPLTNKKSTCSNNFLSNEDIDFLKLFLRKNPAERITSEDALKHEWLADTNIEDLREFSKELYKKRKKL

Row | SMILES | growth inhibition [1] | inhibition [2] | inhibition [3] | growth inhibition [4] | outcome [5] | outcome [6] | outcome [7] | outcome [8]
1 | O=C(CC1CCCC1)Nc1ccc2c(c1)CCC2 | -2% | -1% | 2% | 93% (active) | inactive | inactive | inactive | inactive
2 | COCCn1c(-c2cccc(Cl)c2)nn(-c2ccc([N+](=O)[O-])cc2Cl)c1=S | 99% (active) | 2% | -2% | 100% (active) | inactive | inactive | inactive | inactive
3 | N#Cc1cccc(NC(=O)Nc2ccc(-c3csc(-c4nc5ccccc5[nH]4)c3)cc2)c1 | 97% (active) | 63% (active) | -3% | 103% (active) | inactive | inactive | inactive | inactive
4 | COc1ccc(-c2ccc(CNCc3ccccc3)cc2)cc1S(=O)(=O)NCCN1CCCC1 | 76% (active) | 36% | -3% | 102% (active) | inactive | inactive | inactive | inactive
5 | O=c1c(NCCCN(Cc2ccc(F)cc2)c2ccccn2)c(NCc2cccnc2)c1=O | 92% (active) | -2% | -2% | 101% (active) | inactive | inactive | inactive | inactive
6 | O=C(NCCc1ccc(F)cc1)c1ccc(N2CCN(c3ccncc3)CC2)nc1 | 3% | 1% | -4% | 88% (active) | inactive | inactive | inactive | inactive
7 | CCc1c[nH]c2c(N3CCCCS3(=O)=O)cc(C(=O)N[C@@H](Cc3ccccc3)[C@H](O)CNCc3cccc(OC)c3)cc12 | 91% (active) | 0% | -3% | 86% (active) | inactive | inactive | inactive | inactive
8 | c1cc(CNCC2CCCO2)cc(-c2ccc(-c3nc4ccccc4[nH]3)s2)c1 (stereo not given) | 30% | 8% | -2% | 95% (active) | inactive | inactive | inactive | inactive
9 | CN(CCN(C)C(=O)NCc1ccccc1)C(=O)NCc1ccccc1 | 0% | 2% | 1% | 101% (active) | inactive | inactive | inactive | inactive
10 | Cc1ccc(-c2nc(NC(=O)Nc3ccc(C(F)(F)F)cc3)sc2C)cc1Cl | 86% (active) | 29% | -5% | 99% (active) | inactive | inactive | inactive | inactive
11 | O=C1COc2ccc(S(=O)(=O)N3CCC[C@@H]3CCN3CCC(c4c[nH]c5cnccc45)CC3)cc2N1 | 6% | -8% | 1% | 101% (active) | inactive | inactive | inactive | inactive
12 | OC1(c2ccccc2)CCN(Cc2cccc(-c3c[nH]c4nc(NC5CCCC5)ncc34)c2)C1 (stereo not given) | 31% | 42% | -1% | 92% (active) | inactive | inactive | inactive | inactive
13 | CCCN(CCC)CCCNc1ccc(C(=O)Nc2ccc(C)c(F)c2)cc1[N+](=O)[O-] | 94% (active) | 33% | 3% | 100% (active) | inactive | inactive | inactive | inactive
14 | CC(C)N1CCC(NC(=O)N2CCCN(c3ncnc4cc(-c5ccccc5)sc34)CC2)CC1 | 11% | 31% | -4% | 87% (active) | inactive | inactive | inactive | inactive
15 | CCc1cn2c3c(cc(C(=O)N[C@@H](Cc4ccccc4)[C@H](O)CNCCOC)cc13)N(C)S(=O)(=O)CC2 | 56% (active) | 7% | -9% | 98% (active) | inactive | inactive | inactive | inactive
16 | N#Cc1ccc(/C=C/C(=O)NCCCCCN2CCCN(C(=O)Nc3ccc(Cl)c(C(F)(F)F)c3)CC2)cc1 | 13% | 28% | 0% | 98% (active) | inactive | inactive | inactive | inactive
17 | Cc1cc(N2C(N)=NC(N)=NC2(C)C)ccc1Cl | -2% | 66% (active) | -5% | 95% (active) | inactive | inactive | inactive | inactive
18 | Cc1cccc(CCCNC(=O)CN(c2cccc(C(F)(F)F)c2)S(=O)(=O)c2ccc(C(F)(F)F)cc2)c1 | 94% (active) | 9% | 5% | 96% (active) | inactive | inactive | inactive | inactive
19 | COc1ccc(C2CC(c3cccs3)=NN2C(=O)COc2cccc3c2CCCC3O)cc1OC (stereo not given) | 62% (active) | 5% | 3% | 93% (active) | inactive | inactive | inactive | inactive
20 | N#Cc1ccc2c(c1)CCN(CCC1CCC(NC(=O)c3cc4ccc(Br)cc4[nH]3)CC1)C2 (stereo not given) | 17% | 12% | -13% | 103% (active) | inactive | inactive | inactive | inactive
